Experimental data as given in the supplement of paper PMC5662767.
Where a name gives a salt, the structure may show the parent alone.

System: Drosophila S2 cl14 SmoIP sensor cells
Test: normalized SmoIP GFP fluorescence (untreated unstimulated = 0%, untreated Hh-stimulated = 100%); higher = more Smo activation sensor fluorescence
Conditions: compound concentration: 2 uM, 24 h
[1] = stimulation: Hh conditioned medium (+Hh)
[2] = stimulation: mock conditioned medium (-Hh)
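Note: flow cytometry read-out as median GFP intensity of gated cells, compounds added 30 min before Hh-conditioned or mock medium, mock-treated cells serving as unstimulated baseline.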

SMILES	normalized SmoIP GFP fluorescence [1]	normalized SmoIP GFP fluorescence [2]
C[C@H](NC(=O)/C(C#N)=C/c1cccc(Br)n1)c1ccccc1	86.1%	8.14%
Nc1nccc2c1ncn2[C@@H]1C=C(CO)[C@@H](O)[C@H]1O [3-deazaneplanocin-a-dznep]	142%	0.702%
CN1CCC(NC(=O)c2cc(-c3c(O)cc(O)cc3Oc3ccc([N+](=O)[O-])cc3)on2)CC1	129%	4.56%
Cc1ccc(C(=O)Nc2ccc(CN3CCN(C)CC3)c(C(F)(F)F)c2)cc1C#Cc1cnc2[nH]ncc2c1	104%	3.88%
COc1cc([C@@H]2c3cc4c(cc3[C@@H](O[C@@H]3O[C@@H]5CO[C@@H](C)O[C@H]5[C@H](O)[C@H]3O)[C@H]3COC(=O)[C@H]23)OCO4)cc(OC)c1OP(=O)(O)O [Etopophos]	178%	28.7%
Cc1ccc(S(=O)(=O)NC(=O)NN2CC3CCCC3C2)cc1 (stereo not drawn) [gliclazide-diamicron]	111%	-13.7%
CCNC(=O)c1[nH]nc(-c2cc(Cl)c(O)cc2O)c1-c1ccc(OC)cc1	188%	23.1%
NC1(Cc2ccc(Cl)cc2)CCN(c2ncnc3[nH]ccc23)CC1	115%	8.36%
C#Cc1cccc(Nc2ncnc3cc4c(cc23)OCCOCCOCCO4)c1 [icotinib]	93.3%	-1.63%
CCc1cc2c(cc1N1CCC(N3CCOCC3)CC1)C(C)(C)c1[nH]c3cc(C#N)ccc3c1C2=O	148%	8.36%
CC(C)[C@H](O)C(=O)N[C@@H](C)C(=O)N[C@@H]1C(=O)N(C)CCc2ccccc21	98.8%	13.8%
CC(C)(C)NS(=O)(=O)c1cncc(-c2cc(F)c3nc(N)nn3c2)c1	104%	-4.47%
Cc1ccc(C(=O)Nc2ccc(CN3CCN(C)CC3)c(C(F)(F)F)c2)cc1C#Cc1cnc2cccnn12	128%	11.3%
COc1cc2nc(N3CCN(C(=O)C4COc5ccccc5O4)CC3)nc(N)c2cc1OC (stereo not drawn) [Doxazosin-mesylate]	105%	8.14%
COc1ccc(C[C@H](NC(=O)[C@H](C)NC(=O)CN2CCOCC2)C(=O)N[C@@H](Cc2ccccc2)C(=O)[C@@]2(C)CO2)cc1	86.4%	15.1%
O=C(NC(NC(=S)Nc1ccc(F)c([N+](=O)[O-])c1)C(Cl)(Cl)Cl)C(c1ccccc1)c1ccccc1 (stereo not drawn)	108%	0.815%
O=C(Nc1cccc(Cl)c1)c1ccccn1	105%	-2.93%
CC1CCN(CC[C@H]2CCCN2S(=O)(=O)c2cccc(O)c2)CC1	108%	1.21%
CC(=O)Nc1cccc(N2C(=O)N(C3CC3)C(=O)C3C(Nc4ccc(I)cc4F)N(C)C(=O)C(C)C32)c1 (stereo not drawn)	140%	-4.08%
CC(C)C[C@H](NC(=O)CNC(=O)c1cc(Cl)ccc1Cl)B1OC(=O)C(CC(=O)O)(CC(=O)O)O1	157%	31%
CN(C)[C@@H](CCOc1cccc2ccccc12)c1ccccc1 [Dapoxetine-hydrochloride(Priligy)]	115%	-13.2%
CNC(=O)c1ccc(N2C(=S)N(c3ccc(C#N)c(C(F)(F)F)c3)C(=O)C2(C)C)cc1F	113%	4.03%
Cc1cc(C)c(Nc2ccnc(Nc3ccc(C#N)cc3)n2)c(C)c1 [dapivirine]	111%	-4.13%

SMILES	normalized SmoIP GFP fluorescence [1]	normalized SmoIP GFP fluorescence [2]
CC1(COc2ccc3c(c2)ncn3-c2ccc3cccc(N4CCC(N)CC4)c3n2)COC1	260%	77.9%
CCCCOc1c(C(=O)c2c(F)cc(C)cc2F)c[nH]c2nncc1-2	138%	-11.7%
C[C@@H](Oc1cc(-n2cnc3ccc(CN4CCN(C)CC4)cc32)sc1C(N)=O)c1ccccc1C(F)(F)F	113%	17.7%
COc1ccc(CCc2nc3cc(-c4c(C)noc4C)ccc3n2C[C@H](C)N2CCOCC2)cc1Cl	144%	2.75%
CCOC(=O)[C@H](CCc1ccccc1)N[C@@H](C)C(=O)N1CCC[C@H]1C(=O)O [Enalapril-maleate(Vasotec)]	97.8%	-15.1%
CCN1CCCC1CNC(=O)c1cc(S(=O)(=O)CC)c(N)cc1OC (stereo not drawn) [Amisulpride]	111%	3.51%
CNC(=O)c1cc(Oc2ccc(NC(=O)Nc3cc(C(C)(C)C)nn3-c3ccc4ncccc4c3)c(F)c2)ccn1	183%	0.605%
C[C@@H]1C(=O)O[C@H]2C[C@@]34[C@H]5C[C@@H](C(C)(C)C)[C@]36[C@@H](OC(=O)[C@@H]6O)O[C@@]4(C(=O)O5)[C@]21O [ginkgolide-a]	99.5%	-2.08%
CC(C)CN(C[C@@H](O)[C@H](Cc1ccccc1)NC(=O)O[C@H]1CO[C@H]2OCC[C@H]21)S(=O)(=O)c1ccc(N)cc1 [Darunavir-Ethanolate(Prezista)]	101%	-5.54%
O=C(O)C(Cc1ccccc1[N+](=O)[O-])=NNc1nc(-c2ccc(Cl)c(Cl)c2)cs1 (mixture of isomers)	127%	46.7%
CCCCCCCCc1ccc(CCC(N)(CO)CO)cc1	107%	-0.0369%
CNC(=O)c1cc(Oc2ccc(NC(=O)Nc3ccc(Cl)c(C(F)(F)F)c3)cc2)ccn1 [sorafenib]	107%	9.54%
CC(C(=O)O)c1ccc2c(c1)CC(=O)c1ccccc1S2 (stereo not drawn) [zaltoprofen]	111%	-1.97%
C#C[C@]1(OC(C)=O)CC[C@H]2[C@@H]3CCC4=C[C@@H](OC(C)=O)CC[C@@H]4[C@H]3CC[C@@]21C [ethynodiol-diacetate]	100%	-1.63%
O=c1cc(N2CCOCC2)oc2c(-c3ccccc3)cccc12	108%	-5.76%
CO[C@@H](C(=O)N1Cc2[nH]nc(NC(=O)c3ccc(N4CCN(C)CC4)cc3)c2C1)c1ccccc1	122%	12.4%
CS(=O)(=O)c1ccc(-c2cnc(N)c(C(=O)Nc3ccccc3)n2)cc1	232%	74.4%
CC(C)(C)c1cc(C(C)(C)C)c(NC(=O)c2c[nH]c3ccccc3c2=O)cc1O	-31.6%	7.39%
O=C(O)c1cccc(-c2noc(-c3ccccc3F)n2)c1	116%	-0.662%
NC(=O)c1ccc(N(C(N)=O)c2c(F)cccc2F)nc1-c1ccc(F)cc1F	103%	-3.5%
CN(C)CC(=O)Nc1ccc2[nH]c(=O)c3ccccc3c2c1	113%	-1.97%
CCCCOc1cc(C(=O)NCCN(CC)CC)c2ccccc2n1 [dibucaine-cinchocaine-hcl]	113%	0.361%
CC(=O)S[C@@H]1CC2=CC(=O)CC[C@]2(C)[C@H]2CC[C@@]3(C)[C@@H](CC[C@@]34CCC(=O)O4)[C@H]12 [spironolactone]	102%	-4.58%

SMILES	normalized SmoIP GFP fluorescence [1]	normalized SmoIP GFP fluorescence [2]
CNC(=O)c1cc(COc2nnc(Nc3ccc(Cl)cc3)c3ccoc23)ccn1 [Telatinib-BAY-57-9352]	104%	-14.3%
CCc1c(C(=O)NCCc2ccc(N3CCCCC3)cc2)[nH]c2ccc(Cl)cc12	167%	-0.804%
CN(C[C@@H]1COCCO1)S(=O)(=O)Nc1ccc2ccc3ncc(-c4cnn(C)c4)cc3c(=O)c2c1	79.1%	16.3%
O=C1NC(=O)C(=Cc2ccc(-c3ccc(F)cc3)o2)S1 (stereo in doubt)	102%	-2.48%
CO[C@H]1C[C@@H]2CC[C@@H](C)[C@@](O)(O2)C(=O)C(=O)N2CCCC[C@H]2C(=O)O[C@H]([C@H](C)C[C@@H]2CC[C@@H](OC(=O)C(C)(CO)CO)[C@H](OC)C2)CC(=O)[C@H](C)/C=C(\C)[C@@H](O)[C@@H](OC)C(=O)[C@H](C)C[C@H](C)/C=C/C=C/C=C/1C [Temsirolimus]	56.5%	-1.56%
COc1cc(OC)c(NC(=O)Nc2cc(C)on2)cc1Cl	114%	-5.98%
C[C@H](N[C@@H](CCc1ccccc1)C(=O)O)C(=O)N1CCC[C@H]1C(=O)O [Enalaprilat]	117%	-0.265%
COc1ccc(C2=N[C@@H](c3ccc(Cl)cc3)[C@@H](c3ccc(Cl)cc3)N2C(=O)N2CCNC(=O)C2)c(OC(C)C)c1 [Nutlin-3]	90.4%	2.11%
O=c1oc2cc(O)ccc2s1 [tioxolone]	169%	-1.83%
O=C(/C=C/c1cccc(S(=O)(=O)Nc2ccccc2)c1)NO [Belinostat]	189%	54.6%
Nc1ccc2ncnc(NCCc3ccc(Oc4ccccc4)cc3)c2c1	45.5%	39.1%
COc1cc2nc(N(C)CCCNC(=O)C3CCCO3)nc(N)c2cc1OC (stereo not drawn) [Alfuzosin-hydrochloride]	101%	-2.42%
COc1cccc2cc(-c3nc([C@H]4CC[C@H](C(=O)O)CC4)n4ncnc(N)c34)[nH]c12	54.2%	-5.17%
O=[N+]([O-])c1ccc2c(c1)S(=O)(=O)C=C2 [stattic]	116%	-1.74%
Cc1cc(F)c(Nc2ncnc3cc(OCc4ccccc4)ccc23)cc1O	104%	-3.39%
COc1c(C)cnc(Cn2cnc3c(Cl)nc(N)nc32)c1C	121%	34.5%
O=C(Nc1cccc2cccnc12)c1ccc(N2C(=O)[C@@H]3[C@H](C2=O)[C@@H]2C=C[C@H]3C2)cc1 [iwr-1-endo]	114%	-4.92%
Cn1ncnc1[C@H]1c2n[nH]c(=O)c3cc(F)cc(c23)N[C@@H]1c1ccc(F)cc1	107%	-2.82%
NCC(=O)Nc1ccc(-n2nc(C(F)(F)F)cc2-c2ccc3c(ccc4ccccc43)c2)cc1	100%	0.812%
O=C(CCCCCCC(=O)Nc1ccccc1)NO [Vorinostat-(SAHA)]	89.9%	37.6%
C=CC(=O)Nc1cccc(Oc2nc(Nc3ccc(N4CCN(C)CC4)cc3OC)ncc2Cl)c1	96.5%	19.1%
CCCOc1ccc(C(=O)OCCN(CC)CC)cc1N [proparacaine-hcl]	111%	-2.48%
O=C1CCC(N2C(=O)c3ccccc3C2=O)C(=O)N1 (stereo not drawn) [Thalidomide]	101%	4.26%
